# Bioassay records as filed in PubChem.
# Dicer inh = inhibitors of Dicer pre-microRNA processing, primary screen, biochemical, cat-ELCCA, chemiluminescence; Endoribonuclease Dicer (Homo sapiens), Q9UPY3; actives 6% (n = 47,000); cat-ELCCA pre-miR-21 Dicer processing; hits give high values; z-score at 25 µM; in the data active means z-score above about 3, passing the limit was not always enough;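 further: higher signal means more uncleaved substrate so more Dicer inhibition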
# Target sequence (Q9UPY3 whole entry, looked up): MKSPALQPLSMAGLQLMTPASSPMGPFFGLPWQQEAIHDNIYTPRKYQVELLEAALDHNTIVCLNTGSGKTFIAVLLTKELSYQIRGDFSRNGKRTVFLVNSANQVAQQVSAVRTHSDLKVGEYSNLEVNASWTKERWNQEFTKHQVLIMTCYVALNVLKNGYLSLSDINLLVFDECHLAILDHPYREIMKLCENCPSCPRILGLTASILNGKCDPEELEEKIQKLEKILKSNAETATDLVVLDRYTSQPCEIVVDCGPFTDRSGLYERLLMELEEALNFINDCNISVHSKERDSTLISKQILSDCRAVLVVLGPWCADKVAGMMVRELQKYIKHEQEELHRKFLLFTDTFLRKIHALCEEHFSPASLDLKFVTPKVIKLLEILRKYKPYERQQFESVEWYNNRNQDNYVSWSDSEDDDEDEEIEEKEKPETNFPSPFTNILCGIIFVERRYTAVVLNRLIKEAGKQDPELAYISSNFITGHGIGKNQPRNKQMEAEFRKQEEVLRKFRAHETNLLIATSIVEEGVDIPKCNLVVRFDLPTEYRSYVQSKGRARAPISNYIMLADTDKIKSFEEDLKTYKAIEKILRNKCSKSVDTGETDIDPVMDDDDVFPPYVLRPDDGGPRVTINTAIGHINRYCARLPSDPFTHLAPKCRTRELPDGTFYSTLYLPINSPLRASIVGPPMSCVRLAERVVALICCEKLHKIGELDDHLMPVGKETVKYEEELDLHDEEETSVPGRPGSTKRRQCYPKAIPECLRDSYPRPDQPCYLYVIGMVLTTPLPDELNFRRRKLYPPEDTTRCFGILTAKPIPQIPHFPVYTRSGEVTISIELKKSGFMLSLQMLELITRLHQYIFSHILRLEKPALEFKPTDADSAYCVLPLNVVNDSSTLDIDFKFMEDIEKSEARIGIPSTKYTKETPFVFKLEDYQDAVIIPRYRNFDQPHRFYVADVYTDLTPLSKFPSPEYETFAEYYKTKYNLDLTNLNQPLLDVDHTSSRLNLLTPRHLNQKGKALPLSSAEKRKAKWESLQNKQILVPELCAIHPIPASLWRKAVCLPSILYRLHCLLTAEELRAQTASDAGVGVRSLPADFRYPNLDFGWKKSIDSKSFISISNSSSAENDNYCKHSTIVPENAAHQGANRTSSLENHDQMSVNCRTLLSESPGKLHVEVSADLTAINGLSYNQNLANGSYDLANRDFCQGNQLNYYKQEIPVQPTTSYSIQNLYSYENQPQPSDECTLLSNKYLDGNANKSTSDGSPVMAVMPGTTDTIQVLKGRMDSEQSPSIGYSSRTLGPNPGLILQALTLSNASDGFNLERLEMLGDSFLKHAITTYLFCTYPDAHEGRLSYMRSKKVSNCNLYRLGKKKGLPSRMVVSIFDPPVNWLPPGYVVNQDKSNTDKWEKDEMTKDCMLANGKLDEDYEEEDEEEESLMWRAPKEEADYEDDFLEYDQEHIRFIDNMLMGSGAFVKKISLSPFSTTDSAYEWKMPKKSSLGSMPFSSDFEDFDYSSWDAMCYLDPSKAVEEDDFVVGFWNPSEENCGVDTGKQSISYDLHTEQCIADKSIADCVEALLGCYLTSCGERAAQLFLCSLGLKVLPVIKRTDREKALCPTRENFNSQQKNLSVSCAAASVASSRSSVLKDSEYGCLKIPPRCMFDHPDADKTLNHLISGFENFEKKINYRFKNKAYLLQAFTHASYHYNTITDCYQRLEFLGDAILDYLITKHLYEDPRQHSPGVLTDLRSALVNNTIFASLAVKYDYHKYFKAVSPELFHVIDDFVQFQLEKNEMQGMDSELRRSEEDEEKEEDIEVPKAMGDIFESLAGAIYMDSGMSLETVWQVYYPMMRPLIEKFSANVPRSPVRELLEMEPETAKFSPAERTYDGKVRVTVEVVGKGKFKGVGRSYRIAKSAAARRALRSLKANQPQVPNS
# Hits are given with their value; i = inactive. The full list was thinned out, with hits kept by preference.
SMILES,Dicer inh
Cc1cc(C)nc(NC(=O)C(C)(C)Oc2ccc(Cl)cc2)n1,i
CCOC(=O)c1c(NC(=S)N2CCN(c3ccccc3)CC2)sc2c1CCCC2,i
CCOC(=O)c1c(NC(=O)c2cc3ccccc3c(=O)o2)sc(C)c1C,i
O=C(CCc1ccccc1)NNc1c(Cl)cncc1Cl,i
Cc1[nH]c2ccccc2c(=O)c1CN1CCCC1,i
COc1ccccc1Oc1c(NS(=O)(=O)c2ccc(C(C)(C)C)cc2)nc(-c2ncccn2)nc1OCCO,18
COC(=O)c1cc(C#N)c(SCC(=O)c2ccc(Cl)cc2)nc1C(OC)OC,i
CCOC(=O)C1=C(O)CCN(C)C1,14
COc1cccc(OC)c1C(=O)Oc1ccc2c(=O)c(-c3ccccc3Cl)coc2c1,i
Cc1onc(-c2ccccc2)c1NC(=O)N(C)C1CCCCC1,i
Cn1nccc1NC(=O)c1nccnc1C(=O)O,i
COc1ccc(OC)c(C2CC(c3ccc(OC)c(OC)c3)=NN2S(=O)(=O)c2ccccc2)c1 (centres undefined),i
COc1ccc(C2CC(=O)c3cnc(N4CC(C)CC(C)C4)nc3C2)cc1OC (centres undefined),i
C=CCN1C(=O)C2(/C(=C(/O)c3ccc(Cl)cc3)C(=O)C(=O)N2CCCOC)c2ccccc21 (centres undefined),3.4
O=C(Nc1ccc(Cl)cc1)Nc1nc(-c2cc(Cl)c(Cl)s2)cs1,i
O=C(CSc1nnc(-c2ccccc2O)o1)c1ccccc1,i
COc1ccccc1C(=O)CC1(O)C(=O)N(Cc2ccccc2)c2ccccc21 (centres undefined),i
CCOC(=O)Cc1cc(C)[nH]c1C(=O)OCC,i
O=C1c2ccccc2C(=O)N1CN(Cc1ccsc1)CN1C(=O)c2ccccc2C1=O,i
NS(=O)(=O)c1ccc(CCNS(=O)(=O)c2ccc(Cl)cc2)cc1,3.4
COc1ccc(-c2[nH]c(SC)nc(=S)c2C#N)cc1,i
CN(C)S(=O)(=O)N(CC(=O)Nc1ccc(F)c(F)c1)c1ccccc1,4.3
Cc1ccc(-c2nc(N)sc2C)cc1Cl,i
CCOC(=O)c1c(NC(=O)c2ccco2)sc(C)c1-c1ccccc1,i
Cn1c(Oc2ccc(F)cc2)nc2c1c(=O)n(Cc1ccccc1)c(=O)n2C,i
SMILES,Dicer inh
CCOC(=O)CN(C(=O)CSc1nc(C)cc(C)c1C#N)c1ccccc1C,i
CCOC(=O)C1=C(C)NC2=C(C(=O)CC(c3ccccc3)C2)C1c1ccc(O)c(OCC)c1 (centres undefined),i
Cc1ccc(Nc2cc(-c3ccccc3)nc3ncnn23)cc1,3.2
C/C(=N\Nc1c(Cl)cc(Cl)cc1Cl)c1c(O)cc(C)oc1=O,i
Cc1nc(SCC(=O)c2ccc(O)c(O)c2)n[nH]1,i
CN(C)S(=O)(=O)N(CC(=O)Nc1ccc2c(c1)OCO2)c1ccccc1,i
COc1ccc(C2CC(=O)C3=C(C2)Nc2ccccc2NC3c2ccc(F)cc2)cc1 (centres undefined),i
CCC(=O)Nc1cnc(OC)c(C(F)(F)F)c1,i
C=CCOc1cc(=O)[nH]c2ccccc12,4.68
FC(F)(F)c1cc(-c2ccccc2)nc2ncnn12,i
NC1=NC(c2ccccc2O)n2c(nc3ccccc32)N1 (centres undefined),3.56
O=C1c2cccc3cc([N+](=O)[O-])cc(c23)C(=O)N1Cc1ccncc1,3.5
CCOc1ccc2c(c1)C(=O)c1cc(O)ccc1-2,i
CC1(C)C2CC[C@](C)(C2)C1NS(=O)(=O)c1ccc(F)cc1 (some centres undefined),i
COc1ccc(Nc2ccnc3ccccc23)cc1,3.59
CCN(CC)C(=S)Oc1ccccc1[N+](=O)[O-],i
c1csc(-c2cncc(-c3nnc(-c4cccc5ccccc45)o3)c2)c1,i
COc1cc(C(=O)Oc2c(Cl)cc(Cl)cc2C=Nc2ccc([N+](=O)[O-])cc2C#N)cc(OC)c1OC,i
O=C(CCSc1nnc2ccccn12)Nc1nc(-c2ccccc2)ns1,i
Cc1csc(C(=O)Nc2cccc(C(F)(F)F)c2)c1,i
O=C1/C(=C\c2ccc(F)cc2)N=C(c2ccccc2)N1Cc1ccc(F)cc1,i
Cc1ccc(C2Nc3ccccc3NC3=C2C(=O)CC(c2ccccc2)C3)cc1 (centres undefined),i
Cc1ccc(CSc2nc(C(=O)C(F)(F)F)c3ccccn23)cc1,i
CCc1ccc(C(=O)CC2(O)C(=O)Nc3ccccc32)cc1 (centres undefined),i
O=C(CSc1nc2cccnc2s1)NNS(=O)(=O)c1cc(C(F)(F)F)cc(C(F)(F)F)c1,i
SMILES,Dicer inh
C=CCOc1cccc(C2c3c(oc4ccccc4c3=O)C(=O)N2c2ccccn2)c1 (centres undefined),i
CCc1nc2nc(CSc3ccc(C)cc3)cc(=O)n2[nH]1,i
CC(C)C12CN3CC(C(C)C)(CN(C1)C3c1ccc(O)cc1O)C2=O (centres undefined),5.7
Cc1cc(SCc2nnc(-c3ccc([N+](=O)[O-])c(C)c3)o2)c(C)cc1Cl,i
O=S(=O)(c1cc(C(F)(F)F)cc(C(F)(F)F)c1)N1CCc2c([nH]c3ccccc23)C1C(F)(F)F (centres undefined),3.5
Clc1ccccc1-c1nnc2sc(/C=C/c3ccccc3)nn12,i
CNC(=O)NNC(=O)c1sc(SC)c2c1CCC=C2,i
Cc1ccccc1-c1nc2cc(NCc3cccs3)ccc2o1,8.2
COC(=O)C1=C(C)N(c2ccc(Cl)cc2)C(=O)C1,i
CSc1cc(C(F)(F)F)c(C(=O)Nc2ccc(Cl)cc2)cn1,i
O=C1Cc2ccccc2C(c2ccccc2)N1 (centres undefined),i
O=S(=O)(NCc1ccccc1)c1cccc(S(=O)(=O)c2ccc(Br)cc2)c1,i
CN1CCN(C2=Nc3cc(Cl)ccc3Nc3ccccc32)CC1,i
CC(=O)Nc1ccc(-n2sc3c(c2=S)-c2cccc(C)c2NC3(C)C)cc1,i
Cc1ccc2cccc(OS(=O)(=O)c3cc(Cl)cc(Cl)c3)c2n1,i
COc1ccc(-c2nc3sc4c(c3c(=O)[nH]2)CCCC4)cc1OC,5.1
CNC(=S)NNC(=O)c1ccccc1Cl,i
CSc1cccc(NC(=O)CN(c2ccccc2)S(=O)(=O)N(C)C)c1,i
C=CCN/C(SC)=C(\C#N)S(=O)(=O)c1ccc(Cl)cc1,i
O=C(NC1CCCCC1)N1c2ccccc2Sc2ccccc21,i
CCCC[S@](=N)(=O)CC[C@H](N)C(=O)O,i
C/C(=N\OC(=O)c1ccc(C(F)(F)F)cc1)c1ccc[nH]1,i
COc1ccc(C)c2c1C1CCC3(C)C(=O)CCC3C1CC2 (centres undefined),i
CCN(CC)CCn1c(NCc2ccc(C)cc2)nc2ccccc21,i
CCOC(=O)c1ncn(Cc2ccccc2)c1N,3.4
